Assay outcomes from PubChem.
Most compounds without a hit are left out; they make up all but 10% or so of the library.
HEK cytotox: cytotoxic compounds in HEK 293 cells. HEK 293 viability, ATP luminescence (CellTiter-Glo), 48-72 h. Potency, µM (titrated, usually from 115 µM), actives largely listed as inhibitors. actives 6.6% (n = 94,000). AID 1345083; also: nearly all actives have a fitted effect of over 60% in size
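qHTS cytotoxicity; HEK 293, 250 cells/well; compound pinned; 48 or 72 hr, 37 degree Celsius, 5% CO2, 95% humidity; CellTiter-Glo, 10 min RT; luminescence (ATP).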
hNpr1 antagonist: antagonists of human natriuretic peptide receptor Npr1 | Potency, µM (top dose mostly 46.3 µM), usual class: inhibitors | AID 1347048 | actives 1.6% (n = 76,000) | HEK293 hNpr1 GloSensor cGMP, ANP-stimulated luminescence | P16066; calls by dose curve; also: nearly all actives have a fitted effect of over 60% in size
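HEK293 cells stably expressing human Npr1 and cGMP GloSensor pGS-40F, loaded 2 h with 2% GloSensor reagent, given compound 30 min at room temperature. Luminescence read before and 20 min after 0.1 nM hNppA.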
FLuc inh-1: inhibitors of firefly (Photinus pyralis) luciferase. AID 1347043. P08659. Potency, µM (doses to about 115 µM), most hits filed as inhibitors. actives 2.5% (n = 76,000). purified P. pyralis luciferase, luminescence, biochemical; also: nearly all actives have a fitted effect of over 65% in size
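Purified 10nM P. pyralis luciferase with 10uM D-luciferin and 10uM ATP in 50mM Tris acetate pH 7.5, 10mM Mg acetate, 0.01% Tween-20, 0.05% BSA. qHTS titration; luminescence read by CCD imager.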
3T3 cytotox: NIH 3T3 cell cytotoxicity; actives 4.3% (n = 94,000); AID 1345082; NIH 3T3 viability, CellTiter-Glo ATP luminescence, 48-72 h; Potency, µM (doses to about 96.7 µM), hits mostly inhibitors; also: nearly all actives have a fitted effect of over 55% in size
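Viability of NIH 3T3 cells after 48 or 72 hr compound treatment at 37 °C was assessed by CellTiter-Glo, with luminescence imaged following a 10 min room-temperature step.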
GPT2 inhibitor: GPT2 alanine aminotransferase inhibition | Q8TD30 | Recombinant GPT2, coupled pyruvate oxidase/HRP Amplex Red fluorescence | Potency, µM (top dose mostly 57.7 µM), actives largely listed as inhibitors | actives 0.25% (n = 100,000); also: nearly all actives have a fitted effect of over 60% in size
Target sequence (Q8TD30 whole entry, looked up): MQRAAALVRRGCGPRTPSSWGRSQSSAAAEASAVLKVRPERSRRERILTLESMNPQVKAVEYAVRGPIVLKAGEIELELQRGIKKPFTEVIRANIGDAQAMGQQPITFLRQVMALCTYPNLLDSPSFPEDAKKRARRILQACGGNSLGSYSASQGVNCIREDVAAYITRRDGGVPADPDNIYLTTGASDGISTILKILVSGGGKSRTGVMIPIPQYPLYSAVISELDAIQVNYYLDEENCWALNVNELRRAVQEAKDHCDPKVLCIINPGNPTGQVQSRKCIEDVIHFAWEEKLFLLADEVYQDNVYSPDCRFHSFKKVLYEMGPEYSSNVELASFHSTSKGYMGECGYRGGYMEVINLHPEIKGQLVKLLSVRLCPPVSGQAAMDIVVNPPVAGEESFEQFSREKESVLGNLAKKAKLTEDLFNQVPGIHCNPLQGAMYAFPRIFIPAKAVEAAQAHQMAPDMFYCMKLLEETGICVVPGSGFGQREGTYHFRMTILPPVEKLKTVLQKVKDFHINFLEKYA
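Fluorescence of coupled pyruvate oxidase/HRP/Amplex Red system (50uM Amplex, 30 min, dark) reports pyruvate formed by GPT2. Enzyme reaction: 10ng/uL GPT2, 2mM L-alanine, 250uM a-KG, 30 min room temperature, pH 7.5; 50uM AOA control.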
FLuc SDR no ATP: stabilizes firefly luciferase without ATP; shares compounds with FLuc inh-1; Purified FLuc-C-HiBiT, Nano-Glo HiBiT luminescence, no ATP; Potency, µM (titrated, usually from 32.7 µM), usual class: activators; actives 7.8% (n = 1,300); AID 1963318; also: nearly all actives have a fitted effect of over 55% in size
FLuc SDR ATP: binders stabilizing firefly luciferase, plus ATP; shares compounds with FLuc inh-1; purified FLuc-C-HiBiT + ATP, HiBiT complementation luminescence; Potency, µM (top dose mostly 32.7 µM), usual class: activators; actives 8.7% (n = 1,300);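 also: signal reports ligand binding via conformational change of the enzyme rather than luciferase catalysis; nearly all actives have a fitted effect of over 55% in size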
FLuc inh-2: blocks firefly luciferase enzymatic activity; shares compounds with FLuc inh-1; purified FLuc-C-HiBiT enzyme, luciferin luminescence; Potency, µM (highest dose often 32.7 µM), usual class: inhibitors; actives 42% (n = 1,300); AID 1963320; also: nearly all actives have a fitted effect of over 70% in size
Hits are given with their value; [ ] = another dose, or the depositor's remark. Unless noted, calls follow the shape of the dose curve; as a rule, active = well fitted curve in the direction sought with a large enough effect; inconclusive = small, poorly fitted or top-dose-only effect, or another doubt; inactive = no such curve, though single readings can be large; an effect the other way counts as inactive or inconclusive.

How did COc1ccc(-c2ccc(COc3ccc4c(cnn4CCC(=O)O)c3)cc2)c(Cl)c1 do in these assays?
HEK cytotox: inconclusive; hNpr1 antagonist: inactive; FLuc inh-1: inconclusive; 3T3 cytotox: inactive; GPT2 inhibitor: inactive

What do the screens show for `Cc1c(C(C)NC(=O)c2ccccc2-c2ncn[nH]2)cnn1-c1ccccn1` (stereo not drawn)?
HEK cytotox: inactive; hNpr1 antagonist: inactive; FLuc inh-1: inactive; 3T3 cytotox: inactive; GPT2 inhibitor: inactive

Results for COc1ccc(OCC(=O)Nc2ccc(O)c(-c3nc4ccccc4s3)c2)cc1 ?
FLuc SDR no ATP: inactive; FLuc SDR ATP: inactive; FLuc inh-2: inactive

How did COCCNc1cc(-c2ccc3ccccc3n2)c2cc[nH]c2n1 do in these assays?
HEK cytotox: inconclusive; hNpr1 antagonist: inactive; FLuc inh-1: 10µM; 3T3 cytotox: inconclusive; GPT2 inhibitor: inactive; FLuc SDR no ATP: inactive; FLuc SDR ATP: inactive; FLuc inh-2: inconclusive

Results for CCN(CC)C(=O)CCc1c(C)nn(-c2ccc(F)cc2)c1Oc1ccccc1 ?
HEK cytotox: inconclusive; hNpr1 antagonist: inactive; FLuc inh-1: inactive; 3T3 cytotox: inconclusive; GPT2 inhibitor: inactive

What do the screens show for `C#CCNC(=O)[C@@H]1Cc2cn(Cc3nccn3C)c3cccc(c23)[C@H](CC(C)C)N1`?
HEK cytotox: inconclusive; hNpr1 antagonist: inactive; FLuc inh-1: inactive; 3T3 cytotox: inconclusive; GPT2 inhibitor: inconclusive

What do the screens show for `Cc1noc2c(N(C)C)cc(-c3cccc(C(F)(F)F)c3)nc12`?
HEK cytotox: inactive; hNpr1 antagonist: inactive; FLuc inh-1: inactive; 3T3 cytotox: inconclusive; GPT2 inhibitor: inactive

What do the screens show for `COc1ccccc1-c1cccc(C(=O)N2CCC[C@H]2C(=O)NCc2ccccc2)c1`?
HEK cytotox: inconclusive; 3T3 cytotox: inactive; GPT2 inhibitor: inactive

Results for COc1ccc(CNC(=O)N2CCCCC2c2noc(COc3ccc(C)cc3)n2)cc1 (stereo not drawn) ?
HEK cytotox: inconclusive; hNpr1 antagonist: inactive; FLuc inh-1: inactive; 3T3 cytotox: inconclusive; GPT2 inhibitor: inactive

What do the screens show for `CCc1ccc2oc(-c3ccc(NC(=O)c4ccc(OC)c(Br)c4)cc3)nc2c1`?
FLuc SDR no ATP: inactive; FLuc SDR ATP: inactive; FLuc inh-2: inactive

Results for N#Cc1cccnc1-c1ccc(C(=O)N2CCC(NC(=O)c3ccc(F)cc3)CC2)cc1 ?
HEK cytotox: inconclusive; 3T3 cytotox: inconclusive; GPT2 inhibitor: inactive

Results for O=C(NC1CCCCCC1)c1nc2sccn2c1-c1ccccc1 ?
HEK cytotox: inconclusive; 3T3 cytotox: inconclusive; GPT2 inhibitor: inactive

Results for COc1ccc(N2CCN(C(=O)c3ccc4c(c3)N(C)C3CCCCN3C4=O)CC2)cc1 (stereo not drawn) ?
HEK cytotox: inconclusive; hNpr1 antagonist: inactive; FLuc inh-1: inactive; 3T3 cytotox: inactive; GPT2 inhibitor: inconclusive

Results for Cc1ccc(CNC(=O)N2CCc3nc(-c4ccccc4)[nH]c3C2)cc1 ?
HEK cytotox: inconclusive; 3T3 cytotox: inconclusive; GPT2 inhibitor: inactive

How did COc1ccc(CN2CCNc3cc(-c4ccccc4)ncc3C2)cn1 do in these assays?
HEK cytotox: inconclusive; hNpr1 antagonist: inactive; FLuc inh-1: 14.1µM; 3T3 cytotox: inconclusive; GPT2 inhibitor: inactive; FLuc SDR no ATP: inactive; FLuc SDR ATP: inactive; FLuc inh-2: inconclusive

Results for O=C(Cc1cccc(Cl)c1)N1CCCC(C(=O)N2CCCC(c3nc4ccncc4[nH]3)C2)C1 (stereo not drawn) ?
HEK cytotox: inconclusive; 3T3 cytotox: inconclusive; GPT2 inhibitor: inactive

What do the screens show for `CN1CC(=O)N(c2cccnc2)Cc2c1ncnc2N1CCC(c2ccccc2)CC1`?
HEK cytotox: inconclusive; hNpr1 antagonist: inactive; FLuc inh-1: inactive; 3T3 cytotox: inconclusive; GPT2 inhibitor: inactive

What do the screens show for `Cc1ccc(-c2cc(N3CCC(CNC(=O)c4ccc[nH]4)CC3)n[nH]2)cc1`?
HEK cytotox: inconclusive; hNpr1 antagonist: inactive; FLuc inh-1: inconclusive; 3T3 cytotox: inconclusive; GPT2 inhibitor: inconclusive

How did COc1ccc(-c2nc(C3CC3)nc3c2CCN(C(=O)c2ccc4c(c2)OCO4)CC3)cc1 do in these assays?
HEK cytotox: inconclusive; 3T3 cytotox: inconclusive; GPT2 inhibitor: inactive

How did COc1ccc(C(=O)NCCNC(=O)c2ccc(-c3cccc(OC)c3)cc2)cc1 do in these assays?
HEK cytotox: inactive; 3T3 cytotox: inactive

What do the screens show for `Cc1cccc(C(=O)Nc2nc3c(s2)CCCC3)c1`?
FLuc SDR no ATP: inconclusive; FLuc SDR ATP: inconclusive; FLuc inh-2: 2.5µM

What do the screens show for `Cc1ccc(-c2cc3c(=O)n(CCNC(=O)c4cccc5[nH]ccc45)ccn3n2)cc1C`?
HEK cytotox: 35µM; hNpr1 antagonist: inactive; FLuc inh-1: 5.6µM; 3T3 cytotox: 32µM; GPT2 inhibitor: inactive; FLuc SDR no ATP: inactive; FLuc SDR ATP: inactive; FLuc inh-2: 7.9µM

What do the screens show for `CC(=O)Nc1ccc(CN2CCC3(COc4ccccc4C(=O)N3)C2)cc1` (stereo not drawn)?
HEK cytotox: inconclusive; hNpr1 antagonist: inactive; FLuc inh-1: inactive; 3T3 cytotox: inconclusive; GPT2 inhibitor: inactive

What do the screens show for `CCOc1ccc2c(n1)CCN(C(=O)COc1ccccc1)C2`?
HEK cytotox: inactive; hNpr1 antagonist: inactive; FLuc inh-1: inactive; 3T3 cytotox: inactive; GPT2 inhibitor: inactive

How did CC1(c2cccnc2)N(CC2CC2)C(=O)OC12CCN(C(=O)c1ccc(Oc3ccccc3)cc1)CC2 (stereo not drawn) do in these assays?
HEK cytotox: inconclusive; hNpr1 antagonist: inactive; FLuc inh-1: inactive; 3T3 cytotox: inconclusive; GPT2 inhibitor: inactive

How did COC1C(=O)N(C2CCN(S(=O)(=O)Cc3ccccc3F)CC2)C12CCOCC2 (stereo not drawn) do in these assays?
HEK cytotox: inactive; hNpr1 antagonist: inactive; FLuc inh-1: inactive; 3T3 cytotox: inactive; GPT2 inhibitor: inactive

How did CCC(=O)N1Cc2ccccc2CC2(CCCN(Cc3cccnc3)C2)C1 (stereo not drawn) do in these assays?
HEK cytotox: inactive; 3T3 cytotox: inactive; GPT2 inhibitor: inactive

How did COc1cccc(F)c1-c1ccc(COc2ccc3c(cnn3CCC(=O)O)c2)cc1 do in these assays?
HEK cytotox: inconclusive; hNpr1 antagonist: inactive; FLuc inh-1: 25µM; 3T3 cytotox: inconclusive; GPT2 inhibitor: inactive; FLuc SDR no ATP: inactive; FLuc SDR ATP: inactive; FLuc inh-2: inconclusive

How did COc1ccccc1-c1ccc(C(=O)N2CCC(NC(C)=O)CC2)cc1 do in these assays?
HEK cytotox: inconclusive; 3T3 cytotox: inactive; GPT2 inhibitor: inactive

What do the screens show for `COc1cccc(CN2Cc3nc(-c4ccncc4)ccc3OCC2=O)c1`?
HEK cytotox: inconclusive; hNpr1 antagonist: inactive; FLuc inh-1: inactive; 3T3 cytotox: inconclusive; GPT2 inhibitor: inactive

What do the screens show for `COc1ccc(C(=O)Nc2ccccc2-c2nc3ccccc3s2)c(OC)c1`?
FLuc SDR no ATP: inactive; FLuc SDR ATP: inactive; FLuc inh-2: inactive

What do the screens show for `NC(=O)[C@@H]1CCCN1C(=O)c1ccc2oc(-c3cccc(F)c3)nc2c1`?
HEK cytotox: inconclusive; hNpr1 antagonist: inactive; FLuc inh-1: 11µM; 3T3 cytotox: inconclusive; GPT2 inhibitor: inactive[11.5 µM]; FLuc SDR no ATP: inactive; FLuc SDR ATP: inactive; FLuc inh-2: inactive

How did Cc1ccccc1C(=O)Nc1ccc([C@H]2OCC(=O)N(Cc3ccncc3)[C@@H]2CO)cc1 do in these assays?
HEK cytotox: inactive; hNpr1 antagonist: inactive; FLuc inh-1: inactive; 3T3 cytotox: inactive; GPT2 inhibitor: inactive
